Reference: PubChem BioAssay

Assay: splicing luciferase reporter signal modulators, primary screen, spliceosome inhibition project, cell-based, HEK293, splice +/- reporter (AID 1101);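 note: HEK293 cells carrying a splicing-competent luciferase reporter gene; test concentration not given here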
Details: luminescence, 24 h, higher = more signal, called active from +8 up or from −8 down

z-score, inactive:
COc1ccc(O[C@H]2C=C[C@@H](c3ccccc3)O[C@@H]2CON=CC[C@@H]2C=C[C@H](OC(C)=O)[C@@H](COC(C)=O)O2)cc1 0.731, CO[C@H]1COC(=O)CC=C[C@@H](C)[C@H](NS(=O)(=O)c2ccc(C)cc2)COC(=O)CCC[C@@H]1C -0.679, CON=CC[C@@H]1C=C[C@H](OC(C)=O)[C@@H](COC(C)=O)O1 0.079, C=COC[C@@H]1CN2[C@@H](CC[C@@H](C)[C@@H]2c2ccc(Br)cc2)C(=O)O1 -0.589, O=C1[C@H]2[C@H]3[C@H](O)[C@H](O)CC(=NOCc4ccccc4)[C@@H]3CC[C@H]2C(=O)N1Cc1ccc2c(c1)OCO2 0.631, COC(=O)NCC=Cc1nc(CCCO)co1 0.566, CO[C@H]1COC(=O)CC=C[C@H](C)[C@@H](OC)COC(=O)[C@@H](C)COC(=O)CC=C[C@@H]1C 0.337, COC(=O)[C@@H]1CC[C@H](C)[C@@H](c2ccc(C)cc2)N1C(=O)c1ccc(C=NOC[C@@H](C)[C@H](OCc2ccccc2)C(C)C)cc1 -1.12, COC(=O)CC=C[C@@H](C)[C@@H](C=NO[C@@H]1O[C@H](COC(C)=O)[C@@H](OC(C)=O)[C@H](OC(C)=O)[C@H]1OC(C)=O)NS(=O)(=O)c1ccc(C)cc1 -0.15, CCOC(=O)[C@H](CC(C)C)NC(=O)CCC1CC(OC(=O)NCc2cccc3ccccc23)CC2(CCCC(COC(=O)NCCOc3ccccc3)O2)O1 (stereo not given in full) -1.87
